Here are results for 9 molecules from PubChem BioAssay (NCI).

Among the test systems are NCI-H23 lung; NCI-H226 lung; NCI-H322M lung; HOP-62 NSCLC; NCI-H460 lung; HOP-92 NSCLC; NCI-H522 lung; A549/ATCC NSCLC; 786-0 renal; COLO 205 colon; DU-145 prostate; K-562 leukemia; MDA-MB-231 breast; RXF 393 renal; SF-268 CNS; SF-295 CNS; SF-539 CNS; UACC-257 melanoma; M14 melanoma.
Common to all, as to test: NCI-60 one-dose screen, 48 h (100 = growth as untreated, 0 = no growth, -100 = all killed)
Holding throughout (details): 10 µM

The panel holds about 83,000 compounds, 20% with a hit somewhere; the sample as a whole holds those more often.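 Compound tested at a single concentration for 48 hours in 96-well plates; a percent growth value below 10 was scored as active.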 Unmarked numbers belong to inactive results. Active and inactive are the calls of the source.

For the molecule `COC(=O)CCCCCCCCC(C)c1ccc(C(C)=O)cc1` (stereo unspecified), the growth in the assay with NCI-H23 lung was 99.9%; with NCI-H226 lung, 104%; with NCI-H322M lung, 121%; with HOP-62 NSCLC, 100%; in the assay with NCI-H460 lung, 108%; in the assay with HOP-92 NSCLC, 113%. For the same molecule, the growth in the assay on NCI-H522 lung was 101%; in the assay on A549/ATCC NSCLC, 105%; in the assay with 786-0 renal, 102%; in the assay on COLO 205 colon it was 114%; with DU-145 prostate, 108%; in the assay with K-562 leukemia, 92.3%. Besides, the growth in the assay on MDA-MB-231 breast is 119%; in the assay with RXF 393 renal, 111%; in the assay with SF-268 CNS it was 104%; in the assay with SF-295 CNS it was 92.1%; in the assay with SF-539 CNS, 101%; in the assay with UACC-257 melanoma, 119%. Further, the growth in the assay with M14 melanoma is 121%.
As for `Cc1ccc2nc3[nH]c(=O)[nH]c(=O)c3c(N)c2c1`, the growth is 91.9% with NCI-H23 lung; 100% with NCI-H226 lung; 73.3% in the assay with NCI-H322M lung; 84.3% in the assay with HOP-62 NSCLC; 81.2% in the assay with NCI-H460 lung; 76% in the assay on HOP-92 NSCLC. In addition, the growth in the assay on NCI-H522 lung was 83.9%; in the assay on A549/ATCC NSCLC it was 89%; in the assay with 786-0 renal it was 78.7%; with COLO 205 colon it was 91.2%; in the assay on DU-145 prostate it was 77.2%; in the assay with K-562 leukemia it was 96.2%. In addition, the growth is 95.8% in the assay with MDA-MB-231 breast; 77.7% with RXF 393 renal; 88.5% in the assay with SF-268 CNS; 90.9% with SF-295 CNS; 92.3% with SF-539 CNS; 88.9% in the assay with UACC-257 melanoma. The growth in the assay on M14 melanoma was 96%.
In the case of `COc1ccc(Cn2cc3c(c2-c2ccccc2)CC(C)(C)c2cnoc2-3)cc1`, the growth in the assay with NCI-H23 lung is 34.4%; in the assay on NCI-H226 lung, 52.4%; with NCI-H322M lung, 34.1%; in the assay on HOP-62 NSCLC it was 34.2%; in the assay on NCI-H460 lung it was 9.42% (active); in the assay with HOP-92 NSCLC, 59.9%. Moreover, the growth in the assay with NCI-H522 lung is 43.3%; with A549/ATCC NSCLC, 49.6%; in the assay with 786-0 renal, 35.4%; in the assay with COLO 205 colon it was 2.39% (active); in the assay with DU-145 prostate, 37.6%; in the assay with K-562 leukemia, 18%. Further, the growth with MDA-MB-231 breast is 57.6%; with RXF 393 renal it was 20.3%; in the assay on SF-268 CNS it was 40.9%; in the assay with SF-295 CNS, -10.7% (active); in the assay with SF-539 CNS, 6.34% (active); in the assay with UACC-257 melanoma, 58.3%. Moreover, in the assay with M14 melanoma, the growth is 40.1%.
`O=[N+]([O-])C1CC2C=CC1C2` (stereo unspecified): the growth is 100% with NCI-H23 lung; 94.9% in the assay with NCI-H226 lung; 91.1% with NCI-H322M lung; 93.3% in the assay on HOP-62 NSCLC; 108% with NCI-H460 lung; 110% with HOP-92 NSCLC. Also, the growth in the assay on NCI-H522 lung was 101%; in the assay on A549/ATCC NSCLC, 92.3%; with 786-0 renal it was 90.4%; in the assay with COLO 205 colon, 115%; in the assay with DU-145 prostate it was 94.7%; in the assay with K-562 leukemia, 101%. The growth was 111% in the assay with MDA-MB-231 breast; 99% in the assay with RXF 393 renal; 89.6% in the assay with SF-268 CNS; 92.8% in the assay with SF-295 CNS; 102% in the assay with SF-539 CNS; 105% in the assay with UACC-257 melanoma. In the assay on M14 melanoma, the growth was 98.7%.
Consider `COc1cc([C@@H]2c3cc4c(cc3[C@H](SC(=N)N)[C@H]3COC(=O)[C@H]23)OCO4)cc(OC)c1OC`, for which the growth in the assay with NCI-H23 lung was 13.7%; with NCI-H226 lung it was 0.754% (active); in the assay with NCI-H322M lung, 13%; in the assay with HOP-62 NSCLC, 51.4%; in the assay on NCI-H460 lung it was 5.84% (active); in the assay on HOP-92 NSCLC it was 68.5%. Also, the growth is -7.12% (active) in the assay on NCI-H522 lung; 18.3% in the assay with A549/ATCC NSCLC; 10.3% with 786-0 renal; -67.2% (active) in the assay on COLO 205 colon; 6.78% (active) in the assay on DU-145 prostate; 13.8% in the assay with K-562 leukemia. The growth with MDA-MB-231 breast is -5.46% (active); in the assay on RXF 393 renal it was 27.1%; in the assay on SF-268 CNS it was 30.3%; with SF-295 CNS, -20.4% (active); in the assay on SF-539 CNS, -22.5% (active); in the assay with UACC-257 melanoma, 57.1%. Besides, in the assay with M14 melanoma, the growth was 16.9%.
For `COc1cc(/C=C2\C(=O)Nc3cc(C)c(O)cc32)cc(OC)c1OC`, the growth in the assay with NCI-H23 lung is 65.2%; in the assay with NCI-H226 lung, 79.8%; with NCI-H322M lung, 80%; in the assay on HOP-62 NSCLC it was 85.7%; with NCI-H460 lung, 40%; with HOP-92 NSCLC, 63.6%. The growth in the assay on NCI-H522 lung was 41.6%; with A549/ATCC NSCLC, 50.1%; in the assay on 786-0 renal, 70.1%; in the assay on COLO 205 colon, 69.1%; in the assay with DU-145 prostate it was 44.6%; with K-562 leukemia, 15.1%. For the same molecule, the growth in the assay on MDA-MB-231 breast is 39.6%; in the assay with RXF 393 renal it was 23.5%; in the assay on SF-268 CNS it was 60.6%; in the assay with SF-295 CNS it was 43.3%; with SF-539 CNS it was 71.3%; with UACC-257 melanoma it was -11.1% (active). In the assay on M14 melanoma, the growth was 65.9%.
With `CCN(CC)CCCOC(=O)Nc1ccccc1Cl`, the growth in the assay with NCI-H23 lung is 108%; in the assay on NCI-H226 lung, 108%; in the assay on NCI-H322M lung, 129%; in the assay with HOP-62 NSCLC it was 112%; with NCI-H460 lung, 115%; in the assay on HOP-92 NSCLC it was 94.9%. Further, the growth with NCI-H522 lung is 102%; with A549/ATCC NSCLC, 107%; with 786-0 renal it was 98.9%; in the assay with COLO 205 colon it was 118%; with DU-145 prostate, 105%; in the assay on K-562 leukemia it was 99.6%. Also, the growth with MDA-MB-231 breast is 110%; in the assay with RXF 393 renal, 109%; in the assay on SF-268 CNS, 111%; with SF-295 CNS, 113%; with SF-539 CNS, 94.7%; with UACC-257 melanoma, 111%. Moreover, the growth with M14 melanoma was 107%.
With `CC1(C)CC(OCCCC[P+](c2ccccc2)(c2ccccc2)c2ccccc2)CC(C)(C)N1O`, the growth is 4.57% (active) in the assay on NCI-H23 lung; 12.7% in the assay on NCI-H226 lung; 9.8% (active) in the assay with NCI-H322M lung; 13.3% in the assay with HOP-62 NSCLC; 2.69% (active) in the assay on NCI-H460 lung; -41.4% (active) in the assay on HOP-92 NSCLC. For the same molecule, the growth in the assay with NCI-H522 lung is -14.3% (active); with A549/ATCC NSCLC it was 6.09% (active); in the assay on 786-0 renal, -12.4% (active); in the assay on COLO 205 colon, -55.3% (active); in the assay with DU-145 prostate, 5.39% (active); in the assay with K-562 leukemia, -53.4% (active). The growth in the assay with MDA-MB-231 breast is -25.7% (active); in the assay on RXF 393 renal, -38.1% (active); in the assay on SF-268 CNS, 3.46% (active); in the assay with SF-295 CNS, -56% (active); in the assay with SF-539 CNS, 12%; with UACC-257 melanoma it was -40.6% (active). The growth in the assay with M14 melanoma is 8.8% (active).
Consider `COc1cc(N=C2C(=O)N(Cc3ccccc3)c3ccccc32)cc(OC)c1OC`, for which the growth with NCI-H23 lung was 89.9%; in the assay with NCI-H226 lung, 88.3%; in the assay on NCI-H322M lung, 108%; with HOP-62 NSCLC, 101%; in the assay with NCI-H460 lung, 103%; in the assay with HOP-92 NSCLC, 35.6%. For the same molecule, the growth was 75% in the assay with NCI-H522 lung; 103% in the assay on A549/ATCC NSCLC; 103% in the assay on 786-0 renal; 114% with COLO 205 colon; 104% with DU-145 prostate; 97.4% in the assay on K-562 leukemia. The growth in the assay on MDA-MB-231 breast was 105%; with RXF 393 renal, -23% (active); in the assay on SF-268 CNS, 97.4%; in the assay with SF-295 CNS, 94.3%; with SF-539 CNS, 93%; with UACC-257 melanoma, 96.6%. For the same molecule, the growth with M14 melanoma was 98.2%.
